Data: ChEMBL document CHEMBL3433997, “St. Jude Leishmania screening dataset” (2016)

Assays:
Assay type in all cases: functional
[1] = molecular target: Solute carrier family 2, facilitated glucose transporter member 1 (Homo sapiens) (UniProt P11166); experiment: ST_JUDE_LEISH: Cytotoxicity at 2uM final concentration against transgenic Leishmania Mexicana promastigotes LmGLUT1 that are glucose transport deficient and complemented with the human glucose transporter GLUT1. Activity is measured by DNA content using SYBR green in vitro
[2] = molecular target: Hexose transporter 1 (Plasmodium falciparum) (UniProt O97467); experiment: ST_JUDE_LEISH: Cytotoxicity at 2uM final concentration against transgenic Leishmania Mexicana promastigotes LmPfHT that are glucose transport deficient and complemented with the Plasmodium falciparum hexose transporter. Activity is measured by DNA content using SYBR green in vitro
[3] = molecular target: Glucose transporter (Leishmania mexicana) (UniProt O61059); experiment: ST_JUDE_LEISH: Cytotoxicity at 2uM final concentration against transgenic Leishmania Mexicana promastigotes LmGT2 that are glucose transport deficient and complemented with the L. Mexicana glucose transporter 2. Activity is measured by DNA content using SYBR green in vitro

Chain of Solute carrier family 2, facilitated glucose transporter member 1 (Homo sapiens) (P11166 whole entry): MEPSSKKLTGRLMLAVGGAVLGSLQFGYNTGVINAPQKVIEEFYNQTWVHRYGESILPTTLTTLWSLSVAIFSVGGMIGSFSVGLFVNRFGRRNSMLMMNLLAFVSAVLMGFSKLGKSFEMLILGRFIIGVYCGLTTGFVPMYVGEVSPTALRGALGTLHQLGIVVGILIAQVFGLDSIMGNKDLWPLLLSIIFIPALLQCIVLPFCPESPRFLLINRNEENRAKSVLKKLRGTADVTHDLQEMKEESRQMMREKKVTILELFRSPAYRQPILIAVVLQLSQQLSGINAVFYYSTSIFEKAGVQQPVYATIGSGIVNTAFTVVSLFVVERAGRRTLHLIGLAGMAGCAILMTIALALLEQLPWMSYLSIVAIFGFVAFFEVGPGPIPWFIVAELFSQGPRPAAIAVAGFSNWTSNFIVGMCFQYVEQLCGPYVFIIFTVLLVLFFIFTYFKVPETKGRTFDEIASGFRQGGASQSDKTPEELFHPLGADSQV

Compound Cc1ccc(C2CC(c3cccs3)=NN2C(=O)c2ccc(Br)o2)cc1 (stereo not given) has an inhibition [1] of 3.24%, an inhibition [2] of 1.47% and an inhibition [3] of 2.89%.

C=C[C@]1(C)C[C@@H](OC(=O)NC(=O)C2CCN(C(=O)CSc3ccccc3)CC2)[C@]2(C)[C@H](C)CC[C@]3(CCC(=O)[C@H]32)[C@@H](C)[C@@H]1O was tested, and the inhibition [1] was 10.2%, the inhibition [2] was 11.6% and the inhibition [3] was 5.56%.

In the case of O=C(/C=C/c1ccc(Cl)c(Cl)c1)NCCCCCN1CCN(C(=O)Nc2cccc(F)c2)CC1, the inhibition [1] was 3.99%, the inhibition [2] was 2.95% and the inhibition [3] was 2.33%.

With O=C(CNC(=O)c1ccc(O)cc1)Nc1ccc(-c2cccc(-c3nc4cc(C(F)(F)F)ccc4[nH]3)c2)cc1 the inhibition [1] was 8.61%, the inhibition [2] was 8.61% and the inhibition [3] was 8.38%.

Work on Cc1nc(C(=O)N2CCCC[C@H]2CNC(=O)c2ccc(-c3ccc(N4CCCC4=O)cc3C)cc2)c(-c2ccc(F)cc2)s1 yielded an inhibition [1] of -1.91%, an inhibition [2] of -0.31% and an inhibition [3] of 4.58%.

Compound CCOc1ccc(NC(C)=O)c(O)c1 has an inhibition [1] of 5.79%, an inhibition [2] of 5.38% and an inhibition [3] of 3.62%.

CN1CC[C@@H](Oc2cc(NC(=O)Nc3ccccc3Br)ccc2Cl)C1 showed an inhibition [1] of 4.94%, an inhibition [2] of 3.71% and an inhibition [3] of 2.59%.

Compound Oc1cc(NCCCNC2CCc3c(Cl)cc(Cl)cc32)nc2ccccc12 (stereo not given) has an inhibition [1] of 0.63%, an inhibition [2] of 0.11% and an inhibition [3] of 3.08%.

Nc1c(Cl)cc(C(O)CNCCCCCOCCCc2ccc3ncccc3c2)cc1Cl (stereo not given) gave an inhibition [1] of 5.88%, an inhibition [2] of 5.02% and an inhibition [3] of 4.94%.

CCCc1cc(N2CCC(c3ccccc3)(N3CCCCC3)CC2)nc(Nc2ccc(OC)cc2)n1 showed an inhibition [1] of 15.7%, an inhibition [2] of 16.5% and an inhibition [3] of 6.08%.

O=C(Nc1ccc2c(c1)CCN2C1CCN(Cc2ccc(C(F)(F)F)cc2F)C1)c1ccco1 (stereo not given) gave an inhibition [1] of 1.38%, an inhibition [2] of 0.47% and an inhibition [3] of 1.6%.

In the case of COc1c(O)cc2oc(-c3ccc(O)cc3)cc(=O)c2c1O, the inhibition [1] was 1.18%, the inhibition [2] was 1.7% and the inhibition [3] was 3.31%.

Compound COc1c(C2CCN(CCCCNC(=O)c3ccc(C)c(-c4ccc(C(F)(F)F)cc4)c3)CC2)ccc2c1CCCC2 has an inhibition [1] of -1.99%, an inhibition [2] of -1.46% and an inhibition [3] of -0.09%.

Work on CC(C)C[C@H](NC(=O)OC(C)(C)C)C(=O)Nc1ccc(Cc2ccc(NC(=O)[C@H](CC(C)C)NC(=O)OC(C)(C)C)cc2)cc1 yielded an inhibition [1] of 3.16%, an inhibition [2] of 3.22% and an inhibition [3] of 2.99%.

In the case of Nc1nc(Nc2cccc(Cl)c2)ncc1C(=O)NCc1ccncc1, the inhibition [1] was 9.01%, the inhibition [2] was 7.86% and the inhibition [3] was 8.62%.
